Among the data in PubChem BioAssay (NCI) are growth inhibition values, retold here.

Compounds without any hit were thinned out: in the full panel of roughly 79,000, 15% have a hit. Values without a mark were called inactive. The source made the active and inactive calls. Cut-off read from the data, not from the text of the source: active = growth inhibition above about 70%; inactive = the rest.

Assay [1] can be described thus: NCI Yeast Anticancer Drug Screen. Data for the rad50 strain (AID 155).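 Note: 0% = growth of vehicle-only cultures of the same strain.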 The following applies: S. cerevisiae rad50 strain growth inhibition; at 50.0 µM; active compounds read high. The essentials:
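Yeast carrying a defined DNA repair defect were exposed to test compounds, and growth was compared with vehicle-treated controls to give percent inhibition.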

Assay [2] in a line: NCI Yeast Anticancer Drug Screen. Data for the mec2-1 strain (AID 157). The following applies: S. cerevisiae mec2-1 strain, at 50.0 µM, active compounds read high. The essentials: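 Compounds were applied to mec2-1 yeast cells. Their growth was then compared with that of vehicle-treated cultures to give growth inhibition.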
The nature of assay [3]: NCI Yeast Anticancer Drug Screen. Data for the sgs1 mgt1 strain (AID 161).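 Note: 0% = growth of cultures given vehicle only.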 To be noted: S. cerevisiae sgs1 mgt1 strain, at 50.0 µM, active compounds read high. The method in brief:
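This yeast growth screen uses a strain with defined DNA-repair lesions; compound-treated growth is compared with vehicle-treated growth.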

A short description of assay [4]: NCI Yeast Anticancer Drug Screen. Data for the cln2 rad14 strain (AID 165).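 Note: 0% = growth equal to vehicle treated cultures.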 To be noted: S. cerevisiae cln2 rad14 strain, at 50.0 µM, active compounds read high. The method in brief: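 Strain: cln2 rad14 yeast, altered in cell cycle control and DNA damage repair. Read-out: growth inhibition vs vehicle.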
Assay [5] in a line: NCI Yeast Anticancer Drug Screen. Data for the bub3 strain (AID 167). To be noted: S. cerevisiae bub3 mutant strain, at 50.0 µM, active compounds read high. The method in brief: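 Compounds were applied to a genetically altered yeast strain carrying a cell-cycle control defect. Growth inhibition was scored against vehicle-treated controls.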
A short description of assay [6]: NCI Yeast Anticancer Drug Screen. Data for the mlh1 rad18 strain (AID 175). To be noted: S. cerevisiae mlh1 rad18 strain growth inhibition; at 50.0 µM; active compounds read high. The method in brief:
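A repair-deficient yeast strain is exposed to test compound, and growth is scored relative to vehicle-treated controls.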

Turning to `CCN(CC)CCN(CCN(CC)CC)c1c(OC)cccc1OC`, the growth inhibition was 5.8% in assay [1]; -13.2% in assay [2]; 9.25% in assay [3]; -14.4% in assay [4]; 9.15% in assay [5]; 15.8% in assay [6].

As for `Cc1ccccc1-n1c(=S)[nH]c2c(sc(=O)n2-c2ccccc2C)c1=O`, the growth inhibition in assay [1] is 3.95%; in assay [2] it was -7.9%; in assay [3], 0.8%; in assay [4], 17.6%; in assay [5], 0.1%; in assay [6], -11.4%.

On to `CCCCCCCCCCCCCCCCC1=C(C(=O)OC)NC(N)=NC1O` (configuration not stated), for which the growth inhibition was 29% in assay [1]; 0.25% in assay [2]; -20.8% in assay [3]; -10.1% in assay [4]; 4.7% in assay [5]; 22.1% in assay [6].

As to `O=C(O)C(O)c1ccc(Cl)c(Cl)c1` (configuration not stated), the growth inhibition was 29.4% in assay [1]; -24.3% in assay [2]; 7.2% in assay [3]; -13.3% in assay [4]; 15.8% in assay [5]; 11.1% in assay [6].

Regarding `BrCCC[n+]1ccc2ccccc2c1-c1nccc2ccccc12`, the growth inhibition was 50.7% in assay [1]; 16.1% in assay [2]; 54.2% in assay [3]; 33.2% in assay [4]; 5.05% in assay [5]; 49.5% in assay [6].

Regarding `CCN(CC)C(=O)CCC1(C)OCCO1`, the growth inhibition was -4.8% in assay [1]; -12.1% in assay [2]; -25.3% in assay [3]; 56.4% in assay [4]; -13.9% in assay [5]; 6.45% in assay [6].

Regarding `c1ccc(-c2c3ccccc3c(-c3ccccc3)c3ccccc23)cc1`, the growth inhibition in assay [1] is 6.2%; in assay [2] it was 5.95%; in assay [3], 6.7%; in assay [4], -3.75%; in assay [5], 2.4%; in assay [6] it was 19.7%.

In the case of `O=C(/C=C/c1ccc2c(c1)OCO2)NCc1ccco1`, the growth inhibition in assay [1] is 53.5%; in assay [2], 8.7%; in assay [3], -19.6%; in assay [4], -5.8%; in assay [5] it was -14.4%; in assay [6] it was -34.9%.

In the case of `C(=NCc1ccccc1)c1ccccc1-c1ccccc1C=NCc1ccccc1`, the growth inhibition is 98% (active) in assay [1]; 98.7% (active) in assay [2]; 98.8% (active) in assay [3]; 91.8% (active) in assay [4]; 97.2% (active) in assay [5]; 98.1% (active) in assay [6].

Take `CC1CCCCC12OCCO2` (configuration not stated): the growth inhibition in assay [1] is -13.9%; in assay [2], -31.4%; in assay [3], 3.3%; in assay [4] it was 1.75%; in assay [5], -20.3%; in assay [6], -3.75%.

As for `Clc1ccccc1/C=N/N=C/c1ccccc1Cl`, the growth inhibition in assay [1] was 5.65%; in assay [2], -3.95%; in assay [3], -9.05%; in assay [4] it was -21.9%; in assay [5] it was 1.7%; in assay [6], 4.9%.

For `O=c1c2cc3c(cc2[nH]c2ncccc12)OCO3`, the growth inhibition is -12.8% in assay [1]; 0.65% in assay [2]; 2.85% in assay [3]; 13.8% in assay [4]; -2.55% in assay [5]; 26.3% in assay [6].

For the compound `NCc1ccc(Cl)cc1`, the growth inhibition was 8.65% in assay [1]; -2.65% in assay [2]; 11.4% in assay [3]; 25.8% in assay [4]; -2.2% in assay [5]; 14.2% in assay [6].

With `O=C(ONC1CCC(CC2CCCCC2)CC1)c1ccccc1` (configuration not stated), the growth inhibition in assay [1] was 98.5% (active); in assay [2], 98.8% (active); in assay [3], 99% (active); in assay [4] it was 96.8% (active); in assay [5] it was 98.2% (active); in assay [6], 98.5% (active).

In the case of `COC1(OC)CCC2=C(C)C(=O)CCC2(CO)C1` (configuration not stated), the growth inhibition in assay [1] was 15.7%; in assay [2], -2.95%; in assay [3] it was -5.95%; in assay [4] it was -51.8%; in assay [5], -14.4%; in assay [6], -1.9%.

As for `CC(=O)c1c(C)cc(C)nc1C`, the growth inhibition in assay [1] was 14.8%; in assay [2], -12.2%; in assay [3], 17.4%; in assay [4] it was 10%; in assay [5], 30.6%; in assay [6], 9%.

Consider `CC1C2CC(CC(=O)N2)C1(C)C` (configuration not stated), for which the growth inhibition was 15.6% in assay [1]; 21.6% in assay [2]; 21.7% in assay [3]; 15.1% in assay [4]; 11.2% in assay [5]; 13.6% in assay [6].

On to `NCCCN=c1ccc2c3c1c(O)c1c(O)ccc(=O)c1c3[nH]n2CCNCCO`, for which the growth inhibition in assay [1] was 89.1% (active); in assay [2], 35.1%; in assay [3] it was 33.3%; in assay [4] it was 17.9%; in assay [5] it was 28.6%; in assay [6], 36.2%.

In the case of `CC1=NCC(=O)N1`, the growth inhibition in assay [1] was -10.2%; in assay [2] it was 1.5%; in assay [3] it was -1.1%; in assay [4], -11.8%; in assay [5] it was -6.1%; in assay [6], -4%.

With `COc1ccc2c(c1)OC[C@@H]1c3cc(NS(=O)(=O)c4ccccc4)cc(OC)c3O[C@H]21`, the growth inhibition in assay [1] was 10.9%; in assay [2], 32.5%; in assay [3], 47.8%; in assay [4], 30.3%; in assay [5], 58.8%; in assay [6], 52.6%.

Consider `O=C(CC/C=C(/CS(=O)(=O)c1ccccc1)S(=O)(=O)c1ccccc1)c1ccccc1`, for which the growth inhibition was 20.3% in assay [1]; -15.1% in assay [2]; -5.75% in assay [3]; -24.1% in assay [4]; -6.15% in assay [5]; 13.4% in assay [6].

Consider `Cc1ccc(N2CCN(c3ccc([N+](=O)[O-])cc3)CC2)cc1Cl`, for which the growth inhibition in assay [1] was -6.15%; in assay [2], 7.15%; in assay [3], 2.85%; in assay [4], -12.4%; in assay [5] it was 0.15%; in assay [6] it was -28.3%.
